Assay outcomes (PubChem BioAssay)
This is a sample that favours compounds with a hit; in the whole collection about 11% have one here.
L3MBTL1 block = inhibitors of human L3MBTL1. AlphaScreen L3MBTL1–H3K9me1 peptide binding. Potency, µM (titrated, usually from 57.1 µM), usual class: inhibitors. actives 0.66% (n = 230,000). AID 485360; note: nearly all actives have a fitted effect of over 60% in size
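Read-out is AlphaScreen signal from streptavidin donor and nickel chelate acceptor beads (10 ug/mL final each) bridging L3MBTL1 (50 nM) and biotinylated K9-monomethylated H3(1-15) peptide (75 nM), after 30 min compound exposure at room temperature.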
JMJD2A Tudor inh = JMJD2A Tudor domain (human) inhibition; O75164; Potency, µM (highest dose often 114 µM), actives largely listed as inhibitors; actives 4.4% (n = 390,000); AlphaScreen JMJD2A-Tudor / H3K4me3 peptide binding; note: nearly all actives have a fitted effect of over 50% in size
G9a block = inhibitors of human histone lysine methyltransferase G9a. actives 8.8% (n = 350,000). Q96KQ7. Potency, µM (highest dose often 102 µM), hits mostly inhibitors. G9a H3K9 monomethylation, AlphaScreen, 2 h. AID 504332; note: nearly all actives have a fitted effect of over 75% in size
Target sequence (Q96KQ7 913-1193 limits assumed): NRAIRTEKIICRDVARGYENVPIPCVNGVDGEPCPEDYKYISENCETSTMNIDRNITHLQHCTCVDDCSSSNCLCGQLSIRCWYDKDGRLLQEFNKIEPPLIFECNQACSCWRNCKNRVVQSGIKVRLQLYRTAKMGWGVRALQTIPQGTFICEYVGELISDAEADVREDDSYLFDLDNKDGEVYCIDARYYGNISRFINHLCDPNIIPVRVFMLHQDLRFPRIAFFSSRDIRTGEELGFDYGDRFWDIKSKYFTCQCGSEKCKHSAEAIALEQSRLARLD
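Readings reflect AlphaScreen signal from monomethyl-H3K9 antibody detection. HMT at 20 nM; substrate b-H3K9 500 nM; cofactor SAM 20 uM; 2 h RT reaction; compounds tested as titrations in qHTS with 15 min preincubation.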
PI5P4Ka inh = inhibitors of human PI5P4K alpha | AID 652105 | P48426 | max response, % | actives 1.2% (n = 330,000) | PI5P4Kalpha enzyme, ADP-Glo luminescence, 60 min; stronger effect = lower value; active = max response of -50% or lower; inconclusive = between -30% and -50%; inactive = -30% or higher; note: value at the top dose of about 77 µM
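Reactions run in 0.038 M HEPES pH 7.4, 0.28 mM EGTA, 0.1% CHAPS and 5% DMSO, with PI5P4Kalpha, substrate, compound and 5 microM ATP final, one hour at room temperature. Readout is ADP-Glo luminescence.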
HP1b binding inh = inhibitors of HP1-beta chromodomain binding to methylated histone tails. AlphaScreen HP1-beta / biotin-H3K9me3 peptide binding. Potency, µM (highest dose often 114 µM), most hits filed as inhibitors. actives 0.56% (n = 390,000). AID 540317; note: nearly all actives have a fitted effect of over 70% in size
Target sequence (P83916 whole entry, looked up): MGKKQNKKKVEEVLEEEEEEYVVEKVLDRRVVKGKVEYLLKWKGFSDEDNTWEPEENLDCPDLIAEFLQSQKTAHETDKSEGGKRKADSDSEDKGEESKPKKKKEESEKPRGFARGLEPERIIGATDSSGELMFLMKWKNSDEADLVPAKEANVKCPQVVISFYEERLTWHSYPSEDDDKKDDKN
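AlphaScreen: HP1-beta (50 nM) preformed 30 min with biotin-H3(1-18)K9me3 peptide (50 nM) in PBS pH 7.4, 0.01% Tween-20. Compound added for 30 min at RT, then streptavidin donor/nickel chelate acceptor beads (10 ug/mL) for 30 min.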
BAZ2B inh = blocks human BAZ2B; Q9UIF8; AlphaScreen BAZ2B-H3K14Ac peptide displacement; Potency, µM (series often up to 114 µM), actives largely listed as inhibitors; actives 4.4% (n = 360,000); note: nearly all actives have a fitted effect of over 60% in size
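AlphaScreen displacement: compounds (up to 110uM) incubated 30 min at room temperature with a preformed 50 nM BAZ2B/50 nM biotinylated H3K14Ac peptide complex in PBS pH 7.4 with Tween-20. Donor and acceptor beads at 10 ug/mL final added, 20 min light-protected before reading.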
Numbers stand for hits; n = inactive; u = inconclusive; x = not tested or not shown; [ ] = another dose, or the depositor's remark. Unless noted, calls come from the whole dose curve; as a rule, active = well fitted inhibition curve with a large enough effect; inconclusive = small, poorly fitted or top-dose-only effect; inactive = no such curve, though single readings can be large or run the other way.

SMILES	L3MBTL1 block	JMJD2A Tudor inh	G9a block	PI5P4Ka inh	HP1b binding inh	BAZ2B inh
CC(C)OP(=O)(c1ccc(N(C)C)cc1)C(O)c1ccc(N(C)C)cc1 (stereo unspecified)	x	4.5µM	n[0.501 µM]	n	n	n
COc1ccc(OCc2nc(C#N)c(NCc3ccccc3Cl)o2)cc1	x	u	n	x	n	u
O=C(NNC(=O)c1ccccc1Br)c1ccc2nc[nH]c2c1	x	u	x	u	n	50µM
Cc1ccc(C)c(NC(=S)NNC(=O)c2cc3c(s2)CCC(C)C3)c1 (stereo unspecified)	n	n	35µM	n	n	n
COc1ccccc1N(C(=O)c1ccncc1)c1nc(-c2ccc([N+](=O)[O-])cc2)cs1	n	u	10µM	n	u	u
COc1ccc(F)cc1S(=O)(=O)NCCc1c(C)[nH]c2c(Cl)cccc12	x	n	n	x	n	u
O=C(/C=C/c1ccco1)NC(=S)Nc1ccccc1O	n	n[11.4 µM]	32µM	n	u	40µM
CC1CCc2onc(C(=O)N3CCN(c4ccccc4)CC3)c2C1 (stereo unspecified)	x	n	n	x	n	n
CC(C)[C@@H]1NC(=O)c2cc([N+](=O)[O-])cc(I)c2NCCC[C@@H](C(N)=O)NC(=O)[C@H](CO)NC1=O	n	n	40µM	n	n	u
CCCNC(=O)Cn1c(=O)cc(C)c2c(C)nn(-c3cccc(F)c3)c21	x	n	n	x	n	n
O=[N+]([O-])c1cccc(S(=O)(=O)Nc2ccc(-c3ccc(N4CCOCC4)nn3)cc2)c1	n	n	45µM	n	n	n
O=c1ccccn1CCOc1ccc(Cl)cc1	n	n	x	n	n	n
Cc1cc(=O)[nH]c(N/N=C/c2ccc(F)cc2)n1	x	n	u	n	n	n
c1ccc(Oc2cccc(CN3CCCCC3)c2)cc1	x	n	n	x	n	u
CC(=O)c1c(C)nc(-c2ccc3c(c2)OCO3)n1O	n	n	56µM	n	n	n
CCCCNc1cc(=O)n(C)c(=O)[nH]1	x	n	50.1µM	n	n	n
CCc1ccccc1N(CC(=O)N1CCCC1)S(C)(=O)=O	n	n	n	n	n	n
CCSc1nccc(-c2nn(-c3ccc(C)cc3)ccc2=O)n1	x	n	79µM	n	n	n
CCCCCCC(=O)N(O)C1CC(=O)N(Cc2ccccc2)C1=O (stereo unspecified)	n	u	2.5µM	x	n	n
O=c1[nH]c(/C=C\c2ccc(O)cc2)nc(O)c1[N+](=O)[O-]	n	n	71µM	-89	n	n
COC(=O)CSc1ncnc2c1sc1nc(-c3ccco3)c3c(c12)CC(C)(C)OC3	u	x	u	x	x	50µM
O=C(/C=C\c1ccco1)Nc1cc([N+](=O)[O-])ccc1F	n	n	n	n	n	n
COc1ccc2oc(-c3cccc(NC(=O)c4sc5c([N+](=O)[O-])cccc5c4Cl)c3)nc2c1	x	n	n	x	n	n
O=C1CC(=O)N(Cc2ccco2)C(=S)N1	x	56µM	8.9µM	u	n	20µM
O=C(NCc1ccccc1)c1ccc(CSc2nc3cccnc3n2Cc2ccccc2F)cc1	x	5.62µM	3.55µM	x	u	22.4µM
SMILES	L3MBTL1 block	JMJD2A Tudor inh	G9a block	PI5P4Ka inh	HP1b binding inh	BAZ2B inh
CC(C(=O)NN)n1nnc(N2CCOCC2)n1 (stereo unspecified)	n	n	x	n	n	n
Cc1ccccc1C(=O)Nc1ccc(C(=O)OCc2cc(=O)n3nc(C(C)C)sc3n2)cc1	x	n	n	x	n	n
CCN(CC)C(=O)c1sc(NC(=O)c2c(OC)cccc2OC)c(C#N)c1C	n	n	17.8µM	n	n	n
COc1ccc(NC(=S)N(CCC(C)C)C2CCN(C(C)C)CC2)cc1Cl	x	n	5.01µM	n	n	n
COc1ccc(N2CCN(C(=O)CC(C)S(=O)(=O)c3ccc4c(c3)NC(=O)CO4)CC2)cc1 (stereo unspecified)	x	n	x	n	n	n
Cc1ccc2nc(-c3ccc(Cl)cc3)cc(C(=O)OCC(=O)c3ccccc3)c2c1	x	n	n	x	n	n
COc1ccc(CNC(=O)c2ccc(-c3nc(CSc4ccccc4)c(C)o3)cc2)cc1	x	u	n	x	n	n
CCc1nn(Cc2cccc(F)c2)c(=O)c2cc3cc(C)ccc3n12	x	n	n	x	n	n
O=C(Cc1c(O)c2ccccc2[nH]c1=O)NCc1ccccc1F	n	n	71µM	n	n	n
O=C1C=C(c2ccc3ncccc3c2)C[C@@H](c2ccc3c(c2)OCO3)C1	n	u	n[2.33 µM]	n	n	u
Cc1ccc2c(Sc3ccccc3)c(C(=O)NCc3ccccc3F)[nH]c2c1	x	u	u	x	n	n
O=C(NC(=S)N1CCN(c2ccc(O)cc2)CC1)c1ccco1	n	n	x	n	n	x
Cc1ccc(C(=O)c2oc3ccccc3c2NC(=O)c2cc(-c3ccccc3)on2)cc1	x	n	n	x	n	n
CCC(=O)N1c2ccccc2NC2=C(C(=O)CC(C)(C)C2)C1c1cccnc1 (stereo unspecified)	n	n	n	n	n	n
Cc1ccccc1N1CCN(Cc2cccc(C(=O)O)c2)CC1	n	n	n	x	n	n
C=CCSc1nccc(-c2nn(-c3ccc(C)cc3)ccc2=O)n1	n	n	50µM	n	n	n
COc1ccc(S(=O)(=O)Cc2ccc(C(=O)N3CCN(c4cc(Cl)ccc4C)CC3)o2)cc1	x	n	25.1µM	n	n	n
O=C(COc1ccccc1F)Nc1ccc2oc(-c3cccc(Cl)c3)nc2c1	x	n	n	x	n	n
CCOc1cc(-c2nnc(SCC(=O)NCc3ccc(C)cc3)nc2-c2ccc(OC)c(OCC)c2)ccc1OC	x	n	10µM	x	n	56.2µM
CCC(C)NC(=S)N1CCN(Cc2ccc3c(c2)OCO3)CC1 (stereo unspecified)	n	n[11.4 µM]	25µM	n	n	50µM
Cn1cccc1Cc1nnc(SCC(=O)N2CCOCC2)n1CCc1ccccc1	n	n	45µM	n	n	n
Cc1ccc(NC(=S)Nc2ccc3cn[nH]c3c2)cc1C	n	n	u	n	n	n
O=C(Nn1c(COc2ccccc2)nc2ccccc2c1=O)C(Cl)(Cl)Cl	x	n	50.1µM	n	n	n
CCCCn1c(SCC(=O)N2CCCC2)nnc1-c1ccccc1	x	n	n	n	n	n
O=[N+]([O-])c1cc(Cl)ccc1N1CCN(c2ccccc2O)CC1	x	40µM	u	n	u	14µM
Cc1ccc(SCc2[nH]nc3c2C2(C(=O)Nc4ccc(F)cc42)C(C#N)=C(N)O3)cc1 (stereo unspecified)	x	n	n	n	n	n
CCOC(=O)C1=C(C)N=C2SC(C(=O)OC)=CC(=O)N2C1c1ccc(F)cc1 (stereo unspecified)	n	25µM	u	x	u	u
